Reference: the supplement of paper PMC3545927
The list shows a part of the results. How many sequences the whole screen found active is unknown.

Target: furin, P09958
Experiment: furin cleavage Z-score vs untreated control; higher = more cleavage, active = 3.5 or more, inactive = 1 or less, 8 variable residues between constant flanks
How it was run: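 The cleavage Z-score is the log read count relative to furin-free reactions, lowess-adjusted and scaled by median absolute deviation. Counts came from sequencing DNA released from bead-bound 8-mer peptide–cDNA fusions after digestion with purified furin for 7.5, 15 or 30 min.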
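Also: purified furin at 1:10 enzyme:substrate in 50 mM HEPES pH 7.5.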

Sequence of furin, P09958 (P09958 whole entry): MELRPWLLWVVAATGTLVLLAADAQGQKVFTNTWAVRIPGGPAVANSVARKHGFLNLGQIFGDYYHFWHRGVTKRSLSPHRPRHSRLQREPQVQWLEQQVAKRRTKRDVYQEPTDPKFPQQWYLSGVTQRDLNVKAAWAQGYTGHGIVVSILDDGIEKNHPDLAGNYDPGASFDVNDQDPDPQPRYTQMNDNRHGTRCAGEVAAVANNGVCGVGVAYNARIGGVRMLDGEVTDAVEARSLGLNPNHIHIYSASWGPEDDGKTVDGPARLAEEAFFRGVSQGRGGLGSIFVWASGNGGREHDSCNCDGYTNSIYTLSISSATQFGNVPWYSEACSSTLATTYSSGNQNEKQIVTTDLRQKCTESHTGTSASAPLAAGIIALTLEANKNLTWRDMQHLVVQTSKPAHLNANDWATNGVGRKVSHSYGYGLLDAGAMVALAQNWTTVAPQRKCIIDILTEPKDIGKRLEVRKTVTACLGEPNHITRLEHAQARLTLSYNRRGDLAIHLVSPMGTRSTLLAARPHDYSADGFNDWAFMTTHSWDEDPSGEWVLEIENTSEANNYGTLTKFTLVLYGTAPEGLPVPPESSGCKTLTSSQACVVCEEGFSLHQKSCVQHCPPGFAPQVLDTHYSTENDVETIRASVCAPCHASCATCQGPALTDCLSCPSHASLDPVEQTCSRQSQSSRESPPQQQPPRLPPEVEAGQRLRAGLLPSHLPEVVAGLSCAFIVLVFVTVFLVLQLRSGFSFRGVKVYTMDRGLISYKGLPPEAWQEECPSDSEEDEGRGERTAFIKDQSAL

Row | Sequence | furin cleavage Z-score (7.5 min) | furin cleavage Z-score (15 min) | furin cleavage Z-score (30 min)
1 | CALEVVTSTWAGNASASA [HC987] | 0.41 (inactive) | 0.551 (inactive) | 1.7
2 | CAEVVTSTWAAGNASASA [HC2243] | -0.622 (inactive) | 0.588 (inactive) | -0.814 (inactive)
3 | CAVVCCSMIYAGNASASA [HC2064] | -0.191 (inactive) | -0.994 (inactive) | 0.202 (inactive)
4 | CAGSSRRFRAAGNASASA [FS-1003] | -0.163 (inactive) | 1.3 | 2.13
5 | CACFRKHPDAAGNASASA [HC453] | -1.37 (inactive) | -1.46 (inactive) | -0.48 (inactive)
6 | CACFRRSKRAAGNASASA [FS-1514] | 9.65 (active) | 9.01 (active) | 6.16 (active)
7 | CARWRRTKGAAGNASASA [FS-1873] | -0.133 (inactive) | -1.53 (inactive) | -0.0248 (inactive)
8 | CACVRRSPCAAGNASASA [FS-2118] | -0.381 (inactive) | -1.71 (inactive) | -0.39 (inactive)
9 | CAGSPRSKRAAGNASASA [FS-788] | 11.2 (active) | 9.92 (active) | 8.49 (active)
10 | CARWRRSKRAAGNASASA [FS-959] | 11.1 (active) | 11.6 (active) | 8.46 (active)
11 | CAGSPPSVASAGNASASA [HC1257] | -0.959 (inactive) | -1.08 (inactive) | 0.309 (inactive)
12 | CAGVLTTSCGAGNASASA [HC1512] | -0.572 (inactive) | 0.491 (inactive) | -0.869 (inactive)
13 | CAATQLRRHIAGNASASA [HC288] | -0.217 (inactive) | 0.529 (inactive) | 1.16
14 | CAYASRGIRPAGNASASA [FS-1618] | -0.625 (inactive) | -0.502 (inactive) | -1.11 (inactive)
15 | CAAQQRKKRAAGNASASA [FS-1306] | 6.17 (active) | 6.15 (active) | 6.14 (active)
16 | CAAGARKKRAAGNASASA [FS-970] | 6.63 (active) | 6.95 (active) | 6.49 (active)
17 | CAAGAGAGAGAGNASASA [NE3] | -0.934 (inactive) | -0.656 (inactive) | -0.752 (inactive)
18 | CAGGQRKKRAAGNASASA [FS-1125] | 8.55 (active) | 7.61 (active) | 6.45 (active)
19 | CAGGQIVGGVAGNASASA [HC174] | -1.23 (inactive) | -1.41 (inactive) | -1.78 (inactive)
20 | CASHQKKKRAAGNASASA [FS-1486] | 4.35 (active) | 2.8 | 4.35 (active)
21 | CAAGARLVVLAGNASASA [HC830] | 1.19 | 0.934 (inactive) | 0.0298 (inactive)
22 | CALREVPCHRAGNASASA [HC2425] | -0.109 (inactive) | -0.538 (inactive) | -0.256 (inactive)
23 | CAEVPCHEPSAGNASASA [HC2372] | -0.836 (inactive) | 1.11 | -0.669 (inactive)
24 | CAGAPPCVIGAGNASASA [HC443] | 1.73 | -1.15 (inactive) | -0.113 (inactive)
25 | CALAGTHGLVAGNASASA [HC540] | 0.465 (inactive) | 1.56 | 0.729 (inactive)
26 | CATDRSGAPTAGNASASA [HC420] | -0.957 (inactive) | -0.534 (inactive) | 0.262 (inactive)
27 | CANVSVAHDGAGNASASA [HC1555] | 0.322 (inactive) | -0.558 (inactive) | 0.0108 (inactive)
28 | CAALENLVILAGNASASA [HC534] | -0.644 (inactive) | -1.06 (inactive) | -0.181 (inactive)
